Results: the supplement of paper PMC8728848
The sample as a whole holds a higher share of the strongest signals than the screen did.

Legend:
Assay in all cases: glycan array binding signal (z-score within array); higher = stronger binding
Settings in all cases: glycan notation: IUPAC condensed, linker removed
[1] = molecular target: Fuc(a1-2)Gal(b1-4)GlcNAc
In short: (§1)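 The binding signal is a Z-score computed within each array and averaged over linkers. Arrays of the same protein sequence at different concentrations or buffers were also averaged together. Data originate from 3228 arrays in the Consortium for Functional Glycomics database, kept only where the protein sequence was available.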

[2] = molecular target: Fuc(a1-2)Gal(b1-4)GlcNAc(b1-3)Gal(b1-4)GlcNAc(b1-2)Man(a1-3)[Fuc(a1-2)Gal(b1-4)GlcNAc(b1-3)Gal(b1-4)GlcNAc(b1-2)Man(a1-6)]Man(b1-4)GlcNAc(b1-4)GlcNAc
In short: as §1

[3] = molecular target: Fuc(a1-2)[Gal(a1-3)]Gal(b1-3)GalNAc(b1-3)Gal(a1-4)Gal(b1-4)Glc
In short: as §1

[4] = molecular target: Fuc(a1-2)[GalNAc(a1-3)]Gal(b1-4)GlcNAc(b1-2)Man
In short: as §1

[5] = molecular target: Fuc(a1-4)GlcNAc
In short: as §1

[6] = molecular target: Gal(a1-3)Gal(b1-3)GlcNAc(b1-6)GalNAc
In short: as §1

[7] = molecular target: Gal(a1-3)[Gal(a1-4)]Gal(b1-4)GlcNAc
In short: as §1

[8] = molecular target: Gal(a1-4)GlcNAc
In short: as §1

[9] = molecular target: Gal(b1-3)GlcNAc(b1-3)Gal(b1-4)GlcNAc(b1-2)[Gal(b1-3)GlcNAc(b1-3)Gal(b1-4)GlcNAc(b1-6)]Man(a1-6)[Gal(b1-3)GlcNAc(b1-3)Gal(b1-4)GlcNAc(b1-2)Man(a1-3)]Man(b1-4)GlcNAc(b1-4)[Fuc(a1-6)]GlcNAc
In short: as §1

[10] = molecular target: Gal(b1-3)GlcNAc(b1-3)Gal(b1-4)GlcNAc(b1-6)[Gal(b1-3)GlcNAc(b1-3)]Gal(b1-4)Glc
In short: as §1

[11] = molecular target: Gal(b1-4)GlcNAc(b1-2)Man(a1-3)[Gal(b1-4)GlcNAc(b1-2)Man(a1-6)]Man(b1-4)GlcNAc(b1-4)GlcNAc
In short: as §1

[12] = molecular target: Gal(b1-4)GlcNAc(b1-2)[Gal(b1-4)GlcNAc(b1-4)]Man(a1-3)[GlcNAc(b1-4)][Gal(b1-4)GlcNAc(b1-2)Man(a1-6)]Man(b1-4)GlcNAc(b1-4)GlcNAc
In short: as §1

[13] = molecular target: Gal(b1-4)GlcNAc(b1-3)Gal(b1-4)GlcNAc(b1-3)Gal(b1-4)GlcNAc
In short: as §1

[14] = molecular target: Gal(b1-4)GlcNAc(b1-3)Gal(b1-4)GlcNAc(b1-3)Gal(b1-4)GlcNAc(b1-3)Gal(b1-4)GlcNAc(b1-3)Gal(b1-4)GlcNAc(b1-2)[Gal(b1-4)GlcNAc(b1-3)Gal(b1-4)GlcNAc(b1-3)Gal(b1-4)GlcNAc(b1-3)Gal(b1-4)GlcNAc(b1-3)Gal(b1-4)GlcNAc(b1-6)]Man(a1-6)[Gal(b1-4)GlcNAc(b1-3)Gal(b1-4)GlcNAc(b1-3)Gal(b1-4)GlcNAc(b1-3)Gal(b1-4)GlcNAc(b1-3)Gal(b1-4)GlcNAc(b1-2)Man(a1-3)]Man(b1-4)GlcNAc(b1-4)[Fuc(a1-6)]GlcNAc
In short: as §1

[15] = molecular target: Gal(b1-4)GlcNAc(b1-3)[GlcNAc(b1-6)]Gal(b1-4)GlcNAc
In short: as §1

[16] = molecular target: Gal(b1-4)GlcNAc(b1-6)GalNAc
In short: as §1

[17] = molecular target: Gal4S(b1-4)GlcNAc
In short: as §1

[18] = molecular target: GalNAc(a1-3)Gal
In short: as §1

[19] = molecular target: GalNAc(b1-4)GlcNAc(b1-3)GalNAc(b1-4)GlcNAc
In short: as §1

[20] = molecular target: GlcNAc(b1-3)Gal(b1-4)GlcNAc(b1-2)[GlcNAc(b1-3)Gal(b1-4)GlcNAc(b1-6)]Man(a1-6)[GlcNAc(b1-3)Gal(b1-4)GlcNAc(b1-2)Man(a1-3)]Man(b1-4)GlcNAc(b1-4)GlcNAc
In short: as §1

[21] = molecular target: GlcNAc(b1-3)Gal(b1-4)GlcNAc(b1-3)Gal(b1-4)GlcNAc(b1-2)Man(a1-3)[GlcNAc(b1-3)Gal(b1-4)GlcNAc(b1-3)Gal(b1-4)GlcNAc(b1-2)Man(a1-6)]Man(b1-4)GlcNAc(b1-4)GlcNAc
In short: as §1

[22] = molecular target: GlcNAc(b1-3)Gal(b1-4)GlcNAc(b1-3)Gal(b1-4)GlcNAc(b1-3)Gal(b1-4)GlcNAc(b1-2)Man(a1-3)[GlcNAc(b1-3)Gal(b1-4)GlcNAc(b1-3)Gal(b1-4)GlcNAc(b1-3)Gal(b1-4)GlcNAc(b1-2)Man(a1-6)]Man(b1-4)GlcNAc(b1-4)[Fuc(a1-6)]GlcNAc
In short: as §1

[23] = molecular target: GlcNAc(b1-3)Gal(b1-4)GlcNAc(b1-3)Gal(b1-4)GlcNAc(b1-3)Gal(b1-4)GlcNAc(b1-3)Gal(b1-4)GlcNAc(b1-2)Man(a1-3)[GlcNAc(b1-3)Gal(b1-4)GlcNAc(b1-3)Gal(b1-4)GlcNAc(b1-3)Gal(b1-4)GlcNAc(b1-3)Gal(b1-4)GlcNAc(b1-2)Man(a1-6)]Man(b1-4)GlcNAc(b1-4)[Fuc(a1-6)]GlcNAc
In short: as §1

[24] = molecular target: GlcNAc(b1-3)Gal(b1-4)GlcNAc(b1-3)Gal(b1-4)GlcNAc(b1-3)Gal(b1-4)GlcNAc(b1-3)Gal(b1-4)GlcNAc(b1-2)[GlcNAc(b1-3)Gal(b1-4)GlcNAc(b1-3)Gal(b1-4)GlcNAc(b1-3)Gal(b1-4)GlcNAc(b1-3)Gal(b1-4)GlcNAc(b1-6)]Man(a1-6)[GlcNAc(b1-3)Gal(b1-4)GlcNAc(b1-3)Gal(b1-4)GlcNAc(b1-3)Gal(b1-4)GlcNAc(b1-3)Gal(b1-4)GlcNAc(b1-2)Man(a1-3)]Man(b1-4)GlcNAc(b1-4)[Fuc(a1-6)]GlcNAc
In short: as §1

[25] = molecular target: GlcNAc(b1-4)[GlcNAc(b1-6)]GalNAc
In short: as §1

[26] = molecular target: Kdn(a2-3)Gal(b1-4)GlcNAc
In short: as §1

[27] = molecular target: Neu5Ac(a2-3)Gal(b1-3)[Fuc(a1-4)]GlcNAc
In short: as §1

[28] = molecular target: Neu5Ac(a2-3)Gal(b1-3)[Fuc(a1-4)]GlcNAc(b1-3)Gal(b1-3)[Fuc(a1-4)]GlcNAc
In short: as §1

[29] = molecular target: Neu5Ac(a2-3)Gal(b1-3)[Neu5Ac(a2-6)]GalNAc
In short: as §1

[30] = molecular target: Neu5Ac(a2-3)Gal(b1-4)GlcNAc(b1-2)Man(a1-3)[Neu5Ac(a2-3)Gal(b1-4)GlcNAc(b1-2)Man(a1-6)]Man(b1-4)GlcNAc(b1-4)GlcNAc
In short: as §1

[31] = molecular target: Neu5Ac(a2-3)Gal(b1-4)GlcNAc(b1-3)Gal(b1-4)GlcNAc
In short: as §1

[32] = molecular target: Neu5Ac(a2-3)Gal(b1-4)GlcNAc(b1-3)[Neu5Ac(a2-3)Gal(b1-4)GlcNAc(b1-6)]GalNAc
In short: as §1

[33] = molecular target: Neu5Ac(a2-3)Gal(b1-4)[Fuc(a1-3)]GlcNAc
In short: as §1

[34] = molecular target: Neu5Ac(a2-6)Gal(b1-4)GlcNAc(b1-2)Man(a1-3)[GlcNAc(b1-4)][Neu5Ac(a2-6)Gal(b1-4)GlcNAc(b1-2)Man(a1-6)]Man(b1-4)GlcNAc(b1-4)GlcNAc
In short: as §1

[35] = molecular target: Neu5Ac(a2-6)Gal(b1-4)GlcNAc(b1-2)Man(a1-3)[Neu5Ac(a2-3)Gal(b1-4)GlcNAc(b1-2)Man(a1-6)]Man(b1-4)GlcNAc(b1-4)GlcNAc
In short: as §1

[36] = molecular target: Neu5Ac(a2-6)Gal(b1-4)GlcNAc(b1-2)Man(a1-3)[Neu5Ac(a2-6)Gal(b1-4)GlcNAc(b1-2)Man(a1-6)]Man(b1-4)GlcNAc(b1-4)GlcNAc
In short: as §1

[37] = molecular target: Neu5Ac(a2-6)Gal(b1-4)GlcNAc(b1-2)Man(a1-3)[Neu5Ac(a2-6)Gal(b1-4)GlcNAc(b1-2)Man(a1-6)]Man(b1-4)GlcNAc(b1-4)[Fuc(a1-6)]GlcNAc
In short: as §1

[38] = molecular target: Neu5Ac(a2-6)Gal(b1-4)GlcNAc(b1-3)Gal(b1-4)GlcNAc(b1-3)Gal(b1-4)GlcNAc
In short: as §1

[39] = molecular target: Neu5Ac(a2-6)Gal(b1-4)GlcNAc(b1-6)GalNAc
In short: as §1

[40] = molecular target: Neu5Ac(a2-6)Gal(b1-4)GlcNAc6S
In short: as §1

[41] = molecular target: Neu5Ac(a2-8)Neu5Ac(a2-3)Gal(b1-4)GlcNAc
In short: as §1

[42] = molecular target: Neu5Ac(a2-8)Neu5Gc(a2-3)Gal(b1-4)GlcNAc
In short: as §1

[43] = molecular target: Neu5Gc(a2-3)Gal(b1-3)GlcNAc
In short: as §1

[44] = molecular target: Neu5Gc(a2-3)Gal(b1-3)[Fuc(a1-4)]GlcNAc
In short: as §1

[45] = molecular target: Neu5Gc(a2-8)Neu5Gc(a2-3)Gal(b1-4)GlcNAc(b1-3)Gal(b1-4)GlcNAc
In short: as §1

[46] = molecular target: Neu5Gc(a2-8)Neu5Gc(a2-6)Gal(b1-4)GlcNAc
In short: as §1

B1: PX9961W-pdi-543-27-543 (Parabacteroides distasonis) (protein)
chain: EGNATTTSYFLNDQQAIDAIDGLYERFHQEGCYGRELFWEQGAACDIVWGRTRGYNSLATLAYTGDESPLRDVFSRMYSTMSRANWIIQELVKKEKGTTLTAVEKRSLGEAYFSRGWAHYLIAYRYGTDKQGVPFVRYEDFPDDYDNSIPPQQATVMDNYKLIIEDMDKAIAYLPIFESYDADNRGRAHQAAAVAFKAKTYAYWATWDATQWNNVIEMVNQLENNYNRDLAPTFAELFSSDLKDYWNAEYLWTIPSIGGALPGGTEFPGIILENKGWGKYNGWGQMKPSYDIYEEMAKDGKGNDRLVRSILEYNQEFPFFGETRKFWSTSDLEAGFMINKYMDAFKYSDPVGEGAVSANGDWPTVRVNFPIIRFAEMLLFRAEAYLMTGQADKATADINRIRLRSNLTPLTGTATMKDLYHERRCELAFEFTDHLFDLKRWNRSSNADIKTLADKELNAHPRIRRYEDRANPESAFTIIGYEDYTNKNAYQAHMMVFPYPSEEITKSNGQLKQNEGY
[1]
  glycan array binding signal (z-score): -0.724
[2]
  glycan array binding signal (z-score): 0.321
[3]
  glycan array binding signal (z-score): -0.488
[4]
  glycan array binding signal (z-score): 0.843
[5]
  glycan array binding signal (z-score): -0.806
[6]
  glycan array binding signal (z-score): -0.936
[7]
  glycan array binding signal (z-score): 4.9
[8]
  glycan array binding signal (z-score): -0.436
[9]
  glycan array binding signal (z-score): 3.68
[10]
  glycan array binding signal (z-score): 2.47
[11]
  glycan array binding signal (z-score): 0.803
[12]
  glycan array binding signal (z-score): -0.379
[13]
  glycan array binding signal (z-score): 0.348
[14]
  glycan array binding signal (z-score): 2.95
[15]
  glycan array binding signal (z-score): -1.13
[16]
  glycan array binding signal (z-score): 0.97
[17]
  glycan array binding signal (z-score): -0.282
[18]
  glycan array binding signal (z-score): -0.723
[19]
  glycan array binding signal (z-score): -0.156
[20]
  glycan array binding signal (z-score): 2.42
[21]
  glycan array binding signal (z-score): 2.38
[22]
  glycan array binding signal (z-score): 1.14
[23]
  glycan array binding signal (z-score): 2.16
[24]
  glycan array binding signal (z-score): 2.07
[25]
  glycan array binding signal (z-score): 0.793
[26]
  glycan array binding signal (z-score): -0.351
[27]
  glycan array binding signal (z-score): -0.779
[28]
  glycan array binding signal (z-score): 2.45
[29]
  glycan array binding signal (z-score): -1.05
[30]
  glycan array binding signal (z-score): -0.589
[31]
  glycan array binding signal (z-score): -0.712
[32]
  glycan array binding signal (z-score): -0.167
[33]
  glycan array binding signal (z-score): -0.648
[34]
  glycan array binding signal (z-score): -0.023
[35]
  glycan array binding signal (z-score): -0.733
[36]
  glycan array binding signal (z-score): -0.249
[37]
  glycan array binding signal (z-score): 0.138
[38]
  glycan array binding signal (z-score): -0.315
[39]
  glycan array binding signal (z-score): 0.508
[40]
  glycan array binding signal (z-score): -0.912
[41]
  glycan array binding signal (z-score): -0.026
[42]
  glycan array binding signal (z-score): 14.4
[43]
  glycan array binding signal (z-score): -0.935
[44]
  glycan array binding signal (z-score): -0.874
[45]
  glycan array binding signal (z-score): -0.859
[46]
  glycan array binding signal (z-score): 0.393
